Screens as filed in PubChem.
This is a sample that favours compounds with a hit; in the whole collection about 3.8% have one here.
Gli-Sufu block = blocks Gli-Sufu signaling in a luciferase reporter; Sufu-KO-LIGHT fibroblasts, Gli luciferase reporter luminescence; inhibition, % at 5 µM; 0.74% of 340,000 active; AID 588413;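 active = inhibition above about 55%, limit read from the data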;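 also: 0% = DMSO-treated cells and 100% = wells with medium but no cells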
697 NFkB inh = lowers PMA/ionomycin-induced NF-kB signal in 697 B cells | 0.33% of 330,000 active | 697 B-cell NF-kB luciferase reporter, 16 h | AID 435022 | inhibition, % at 4 µM; in the data active = inhibition above about 35%
Shn3 inh set2 = Schnurri-3 reporter inhibition in Clone20 osteoblasts; inhibition, % at 12.5 µM; Clone20 osteoblast Shn3 3'UTR firefly luciferase, 24 h; 0.52% of 360,000 active; AID 588674;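 active = mean inhibition of at least 75% with every replicate also reaching 75%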;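 also: 0% = median of neutral control wells and 100% = pilot-screen positive control compound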
Mdm2 MdmX PPI = inhibitors of human Mdm2/MdmX interaction; O15151+Q00987; SaOS-2 split-luciferase Mdm2/MdmX complementation, luminescence; inhibition, % at 8 µM; 3% of 330,000 active;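 active = inhibition of at least 50% at 8 µM in the primary screen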
Target sequence (O15151 whole entry, looked up): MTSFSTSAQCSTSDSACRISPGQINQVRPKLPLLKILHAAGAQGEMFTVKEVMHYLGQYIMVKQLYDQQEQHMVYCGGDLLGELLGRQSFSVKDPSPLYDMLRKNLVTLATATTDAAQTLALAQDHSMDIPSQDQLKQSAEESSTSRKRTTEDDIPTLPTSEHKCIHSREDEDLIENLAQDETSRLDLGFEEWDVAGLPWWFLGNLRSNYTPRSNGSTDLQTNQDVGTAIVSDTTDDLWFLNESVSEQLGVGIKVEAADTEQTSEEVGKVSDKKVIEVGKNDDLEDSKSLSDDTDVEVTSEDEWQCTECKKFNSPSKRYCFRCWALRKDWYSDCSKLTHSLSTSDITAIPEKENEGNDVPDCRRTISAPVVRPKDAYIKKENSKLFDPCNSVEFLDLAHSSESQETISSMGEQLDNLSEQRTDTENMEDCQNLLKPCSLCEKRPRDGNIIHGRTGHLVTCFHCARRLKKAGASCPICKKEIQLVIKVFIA
Target sequence (Q00987 whole entry, looked up): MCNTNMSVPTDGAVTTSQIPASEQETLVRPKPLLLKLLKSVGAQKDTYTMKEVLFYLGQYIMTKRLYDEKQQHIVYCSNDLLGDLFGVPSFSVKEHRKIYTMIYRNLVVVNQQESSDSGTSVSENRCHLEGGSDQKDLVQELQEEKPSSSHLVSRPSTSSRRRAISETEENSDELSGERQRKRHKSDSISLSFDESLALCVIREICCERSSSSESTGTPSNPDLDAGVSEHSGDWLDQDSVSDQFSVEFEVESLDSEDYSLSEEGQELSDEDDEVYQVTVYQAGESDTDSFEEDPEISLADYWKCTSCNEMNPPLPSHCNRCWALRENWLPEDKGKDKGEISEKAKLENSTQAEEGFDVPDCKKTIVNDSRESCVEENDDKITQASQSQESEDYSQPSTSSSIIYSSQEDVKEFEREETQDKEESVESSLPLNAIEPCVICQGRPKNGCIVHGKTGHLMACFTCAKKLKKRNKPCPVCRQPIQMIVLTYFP
Jurkat NFkB inh = lowers PMA/ionomycin-induced NF-kB signal in Jurkat cells. PMA/ionomycin-induced NF-kB luciferase reporter, luminescence. inhibition, % at 4 µM. 0.53% of 330,000 active; in the data active = inhibition above about 50%
Jurkat NFkB conf = lowers PMA/ionomycin-induced NF-kB signal in Jurkat cells; shares compounds with Jurkat NFkB inh; Jurkat NF-kB luciferase, 16 h; inhibition, % at 4 µM; 27% of 2,700 active;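 active = inhibition reaching about 45% at 4 µM in either replicate, limit read from the data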;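 also: plate controls were PMA/ionomycin stimulated DMSO wells for no effect and unstimulated DMSO wells for full effect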
697 NFkB conf = inhibitors of the PMA/ionomycin-induced NF-kB reporter in 697 B cells, retest. shares compounds with 697 NFkB inh. 697 B-cell NF-kB luciferase, 16 h. inhibition, % at 4 µM. 35% of 2,000 active. AID 449746; in the data active = inhibition mostly above about 28%, no sharp cut-off; inactive = mostly below about 22%
Mdm2-MdmX conf = human Mdm2/MdmX binding inhibition, confirmed; shares compounds with Mdm2 MdmX PPI; luminescent assay; inhibition, % at 8 µM; 55% of 10,000 active; in the data active = inhibition above about 40%
FLuc counter = full-length luciferase inhibition in Mdm2/MdmX counter-screen; shares compounds with Mdm2 MdmX PPI; 77% of 6,200 active; inhibition, % at 8 µM; SaOS-2 full-length luciferase counterscreen, luminescence;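 active = mean inhibition at 8 µM reaching about 37%, which flags the compound as non-specific, limit read from the data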;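 also: p53-null SaOS-2 cells with luciferase driven by a doxycycline-inducible promoter; compound on cells about two nights before reading with doxycycline added after day one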
Gli-Sufu confirm = Gli-SUFU antagonism confirmation, single concentration. shares compounds with Gli-Sufu block. Sufu-KO-LIGHT cells, Gli luciferase reporter, luminescence. inhibition, % at 5 µM. 40% of 2,500 active;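 active = mean inhibition at 5 µM reaching about 45%, limit read from the data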;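 also: plate controls were DMSO-treated cells for no effect and wells lacking cells for full effect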
SufuKO cytotox = cytotoxicity counter-screen for Gli-SUFU antagonists; AID 651994; shares compounds with Gli-Sufu block; cytotoxicity, % at 5 µM; 32% of 2,500 active; Sufu-KO-LIGHT cells cytotoxicity, ATP luminescence;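 active = mean cytotoxicity at 5 µM above about 25%, limit read from the data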;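 also: cells exposed to compound overnight for roughly 16 to 18 hours; plate controls were DMSO wells with cells for no effect and medium without cells for full effect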
Wnt3a counter = Wnt3a reporter inhibition counter-screen. shares compounds with Gli-Sufu block. Wnt-LIGHT cells, Wnt3a-driven luciferase reporter, luminescence. inhibition, % at 6.25 µM. 20% of 2,500 active. AID 651995;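 active = mean inhibition above about 25%, limit read from the data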
Starred values were filed as active, the others as inactive; i = inactive; . = no result given.

SMILES | Gli-Sufu block | 697 NFkB inh | Shn3 inh set2 | Mdm2 MdmX PPI | Jurkat NFkB inh | Jurkat NFkB conf | Gli-Sufu confirm | SufuKO cytotox | Wnt3a counter | others
CCC(C)c1ccc(NC(=O)c2cccs2)cc1 (centres undefined) | -127 | -381 | -27 | -277 | -187 | -137 | . | . | . | 697 NFkB conf=-294
O=C(Nc1ccc(C#Cc2ccccc2)cc1)C1CC1 | -98 | i | 16 | 34 | -277 | -141 | . | . | . | 697 NFkB conf=i
CC1CCCN(CCCNC(=O)c2ccc(CS(=O)(=O)Cc3cccc(Cl)c3)o2)C1 (centres undefined) | 18 | 12 | 1 | 15 | -9 | . | . | . | .
COc1cccc(NC(=S)N2CCN(S(C)(=O)=O)CC2)c1 | 4 | 0 | 7 | 10 | -7 | . | . | . | .
CCn1nc(C)c(CNC(=O)c2ccc(OC3CCN(Cc4ccccn4)CC3)cc2)c1C | 64* | 11 | 65 | 2 | 65* | 57* | 66* | 33* | 38*
NNC(=O)c1cc(-c2cccs2)nc2ccccc12 | 13 | -3 | -1 | -10 | 3 | . | . | . | .
CCCCC[n+]1cccc2c3ccccc3ccc21 | 74* | 60* | 81 | 50 | 52* | 46 | 85* | 27* | 33* | 697 NFkB conf=42*
CC(C)(C)c1nnc(N/N=C/c2ccccc2O)n(N)c1=O | 61* | -40 | 90* | 59* | 56* | 73* | 71* | 51* | 55* | Mdm2-MdmX conf=82*;FLuc counter=22
Cc1ccc(O)c(-c2cc(-c3ccc(F)cc3)no2)c1 | 35 | -230 | -39 | -172 | -193 | -144 | . | . | .
Cc1ccc(/C=C/C(=O)NC2=NCCS2)cc1 | -94 | -417 | -20 | -99 | -144 | . | . | . | . | 697 NFkB conf=-315
CN(C)CCn1c2ccccc2c2nc3ccc([N+](=O)[O-])cc3cc21 | 52 | -317 | 1 | 100* | 60* | 10 | 40 | 10 | -162 | 697 NFkB conf=-297;Mdm2-MdmX conf=84*;FLuc counter=60*
O=C(NC1CCN(Cc2ccccc2)CC1)c1ccc2c(c1)[nH]c(=O)n2Cc1ccc(F)cc1 | 53 | -8 | 43 | 41 | 64* | 35 | 28 | 21 | 17
CCCCNC(=S)N(CCN(C)C)Cc1cc2cc3c(cc2[nH]c1=O)OCCO3 | 28 | -10 | -3 | 18 | -28 | . | . | . | .
CCN1/C(=C/C=C/c2oc3ccc(-c4ccccc4)cc3[n+]2CC)Oc2ccc(-c3ccccc3)cc21 | 88* | 48* | 96* | 97* | 98* | 21 | 90* | 35* | 39* | 697 NFkB conf=-17;Mdm2-MdmX conf=92*;FLuc counter=1
O=[N+]([O-])c1cnc(Sc2ccncn2)c([N+](=O)[O-])c1 | . | . | 3 | . | . | . | . | . | .
Clc1ccccc1/C=N/NC1=Nc2cccc3cccc1c23 | -58 | -163 | -88 | 27 | -163 | -86 | . | . | .
O=C(Nc1nc2ccsc2c(=O)s1)c1ccc(Cl)cc1 | -63 | -143 | -31 | -46 | -199 | -108 | . | . | .
Cc1ccc(CSCCNC(=O)CSCc2ccc([N+](=O)[O-])cc2)cc1 | 55 | 21 | 14 | 20 | 12 | . | 21 | 2 | 10
O=C(Nc1ccc(S(=O)(=O)N2CCN(Cc3ccccc3)CC2)cc1)c1cnccn1 | 58* | -6 | 82* | 10 | 57* | 54* | 60* | 33* | 29*
CCOc1ccc(OCc2ccc(C(=O)NC(C)(C)C)o2)cc1 | 53 | -127 | 11 | -10 | -6 | . | 13 | 12 | -20
CC1(C)CC(=O)c2c(O)cc(OCc3ccc(Br)cc3)cc2O1 | 96* | -137 | -76 | -106 | -153 | -68 | -40 | 22 | -123
COc1ccc(CCNC(=O)C2CCCN(S(=O)(=O)N3CCCCCC3)C2)cc1OC (centres undefined) | 54 | 8 | 10 | 33 | -1 | . | 14 | 6 | 5
Cc1cc(C(=O)CN2C(=O)c3ccccc3S2(=O)=O)c(C)n1CC1CCCO1 (centres undefined) | 83* | 44* | 68 | 54* | 79* | 22 | 82* | 54* | 99* | 697 NFkB conf=8;Mdm2-MdmX conf=37;FLuc counter=9
CC(=O)Oc1ccc(-c2csc(Nc3cccc(C)n3)n2)cc1 | -70 | -135 | -107 | -143 | -151 | -80 | . | . | .
CCOc1ccc2nc(NC(=O)Nc3cccs3)sc2c1 | -108 | -169 | -57 | -160 | -167 | -128 | . | . | .
SMILES | Gli-Sufu block | 697 NFkB inh | Shn3 inh set2 | Mdm2 MdmX PPI | Jurkat NFkB inh | Jurkat NFkB conf | Gli-Sufu confirm | SufuKO cytotox | Wnt3a counter | others
CCN1C(=O)[C@H]2[C@H]3CN=C(SCc4ccc(Cl)cc4)N3[C@@](C)(C(=O)OC)[C@H]2C1=O | -2 | 0 | -12 | -1 | . | . | . | . | .
Cc1cccc2cc(/C=N/Nc3ccc(C(=O)O)cc3)c(Cl)nc12 | -134 | -309 | -49 | -87 | -76 | . | . | . | . | 697 NFkB conf=-247
CCOc1cccc(C(=O)Nc2ccc3ccccc3c2)c1 | -113 | -449 | -20 | -165 | -185 | -145 | . | . | . | 697 NFkB conf=-490
N=c1c2c(n(Cc3ccc(Br)cc3)c3c1CCC3)CCCC2 | 88* | 52* | 82 | 43 | 53* | 40 | 89* | 38* | 54* | 697 NFkB conf=32*
Cc1cc(N2CCCCC2)nc(NCc2ccccc2)n1 | 50 | -19 | 88* | 65* | 68* | 17 | 41 | 14 | 10 | Mdm2-MdmX conf=45*;FLuc counter=61*
COc1ccccc1NC(=O)CSc1nnc(-c2ccc(C)cc2)o1 | -70 | -141 | -40 | -190 | -162 | -91 | . | . | .
C=CCn1c(SCc2c(C)noc2C)nc2ccccc2c1=O | 55 | 16 | -11 | 58* | 78* | 52* | 54* | 58* | -16 | Mdm2-MdmX conf=60*;FLuc counter=66*
Cc1ccc2nc(-c3ccc(NC(=O)C4CCCO4)cc3)[nH]c2c1 (centres undefined) | -57 | -147 | 20 | -122 | -177 | -76 | . | . | .
COC(=O)c1ccccc1NC(=O)Cn1c(-c2nonc2N)nc2ccccc21 | 58* | 24 | 5 | 49 | 83* | 51* | 63* | 63* | -4
CCOc1ccc(CN(C)CC(=O)Nc2ccc3c(c2)CCC3)cc1OC | 53 | -2 | 55 | 2 | -5 | . | 24 | 22 | -30
O=C(NNC(=O)c1cccc(C(F)(F)F)c1)c1ccc(-n2cnnn2)cc1 | 1 | -4 | -8 | -11 | -1 | . | . | . | .
